Consider 56 molecules from PubChem BioAssay AID1440 (NMMLSC, 2008).

Among all 220,000 compounds or so, fewer than 10 were called active. Inconclusive results (about 92%) are left out. No rule for the calls is given here. Not all results are given here.

Chain of Guanine nucleotide-binding protein G(o) subunit alpha (Homo sapiens) + Regulator of G-protein signaling 19 (Homo sapiens) (P09471 whole entry, looked up): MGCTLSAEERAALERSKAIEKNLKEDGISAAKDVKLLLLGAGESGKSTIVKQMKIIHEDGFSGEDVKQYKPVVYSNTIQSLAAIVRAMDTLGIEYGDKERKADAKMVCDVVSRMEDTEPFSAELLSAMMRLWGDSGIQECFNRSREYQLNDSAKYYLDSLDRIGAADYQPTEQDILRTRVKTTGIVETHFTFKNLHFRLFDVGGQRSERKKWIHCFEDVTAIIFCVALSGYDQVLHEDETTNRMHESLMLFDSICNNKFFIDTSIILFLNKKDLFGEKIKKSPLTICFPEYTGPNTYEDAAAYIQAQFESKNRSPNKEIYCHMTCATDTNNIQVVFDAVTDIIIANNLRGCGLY
Chain of Guanine nucleotide-binding protein G(o) subunit alpha (Homo sapiens) + Regulator of G-protein signaling 19 (Homo sapiens) (P49795 whole entry, looked up): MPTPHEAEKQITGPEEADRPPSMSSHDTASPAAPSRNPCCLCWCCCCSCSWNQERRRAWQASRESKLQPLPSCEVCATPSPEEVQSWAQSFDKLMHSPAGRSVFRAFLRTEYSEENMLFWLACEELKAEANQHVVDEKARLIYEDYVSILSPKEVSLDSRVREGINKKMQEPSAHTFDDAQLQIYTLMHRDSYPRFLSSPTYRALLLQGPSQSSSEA

The test addresses Guanine nucleotide-binding protein G(o) subunit alpha (Homo sapiens) + Regulator of G-protein signaling 19 (Homo sapiens) (UniProt P09471+P49795). Put plainly: modulators of human RGS19-Gαo interaction – biochemical, multiplexed bead flow cytometry (AID 1440).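 Also: fluorescent Galpha o activated by aluminum fluoride binding bead-coupled RGS19.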 The conditions noted are these: RGS19-Galphao binding, at 10 µM.
For `COc1ccc(C(=O)CN(C(=O)c2ccc(Cl)cc2)N2C(=O)C3CCCCC3C2=O)cc1` (stereo unspecified), the binding response (% of control) worked out at 103%.

For the molecule `Cc1c(NC(=O)CSc2nc3c(cnn3-c3ccccc3)c(=O)[nH]2)c(=O)n(-c2ccccc2)n1C`, the binding response (% of control) amounted to 125%.

Take `CC(C)CC1=C/C(=C/c2ccc(-c3ccccc3)o2)C(=O)O1`: the binding response (% of control) came to 71.1%.

`Cc1ccc(Cl)c(OCCN2CCCC(C)C2)c1` (stereo unspecified): the binding response (% of control) turned out to be 118%.

With `Cc1cc(=O)n2[nH]c(SCc3ccccc3)nc2n1`, the binding response (% of control) was found to be 102%.

On to `O=C(c1ccccc1F)N1CCN(c2ccccc2)CC1`, for which the binding response (% of control) is 64.3%.

Take `Cn1cc(CN(CCCN2CCOCC2)C(=S)Nc2cccc(Cl)c2)c2ccccc21`: the binding response (% of control) was -17%.

With `COC(=O)c1cc(OC)c(OC)cc1NC(=S)N1CCCC(CO)C1` (stereo unspecified), the binding response (% of control) amounted to 98.1%.

As for `Cc1ccc(NC(=O)N(Cc2ccco2)Cc2cc3cc(C)cc(C)c3nc2Cl)cc1`, the binding response (% of control) turned out to be 92.8%.

Regarding `CCOc1ccc(-c2nnc(N)o2)cc1`, the binding response (% of control) was determined as 71.8%.

Turning to `CC(=O)Nc1ccc(NC(=O)Oc2ccccc2)cc1`, the binding response (% of control) is 99.1%.

As to `CCOC(=O)c1c(C)n(-c2ccc(OC)cc2)c2c(C/C(C)=N/O)c(Br)c(OC)c(O)c12`, the binding response (% of control) worked out at 120%.

For `COc1cccc(C2=CC(c3ccc(OC)c(OC)c3OC)n3nnnc3N2)c1` (stereo unspecified), the binding response (% of control) worked out at 102%.

In the case of `O=Nc1c(O)n(Cc2ccc(Cl)c(Cl)c2)c2ccccc12`, the binding response (% of control) came out at 70.4%.

`CCOC(=O)c1nnc(-c2cccs2)nc1NC(C)C`: the binding response (% of control) amounted to 220%.

For `CCOC(=O)c1nnn(-c2nc(OC)nc(N3CCCCC3)n2)c1-c1ccccc1`, the binding response (% of control) was 69.6%.

`O=C(c1cnccn1)N(Cc1cccs1)C1(C(=O)NC2CCCCC2)CCCCC1`: the binding response (% of control) is -941%.

`COc1ccc(Br)cc1-c1noc(-c2ccncc2)n1`: the binding response (% of control) worked out at 92.5%.

Regarding `Cc1ccc(C(=O)NC(=S)N2CCN(C)CC2)cc1`, the binding response (% of control) was 97.8%.

On to `CC(=O)c1nc2ccccc2n1S(=O)(=O)c1ccc(C)cc1`, for which the binding response (% of control) worked out at 97.2%.

Regarding `Clc1ccc(/C=N/N2CCN(Cc3ccccc3Cl)CC2)cc1`, the binding response (% of control) was 100%.

With `COc1ccc(N2CCN(C(=O)CSc3nnnn3-c3ccc4c(c3)OCCO4)CC2)cc1`, the binding response (% of control) is 94.7%.

For the molecule `COc1ccc(N(C(=O)Cn2nnc3ccccc32)C(C(=O)NCc2ccco2)c2cccnc2)cc1` (stereo unspecified), the binding response (% of control) turned out to be 110%.

With `CC(C)(C)OC(=O)N1CCOCCOCCNCCOCCOCC1`, the binding response (% of control) worked out at 98.6%.

For `CN=C(Nc1cc(C)nn1-c1ccccc1)c1ccccc1`, the binding response (% of control) came to 113%.

Regarding `COCCCNC(=O)c1ccc(NS(C)(=O)=O)cc1`, the binding response (% of control) came to 96.8%.

On to `Cc1ccc(CNCC2CCCO2)o1` (stereo unspecified), for which the binding response (% of control) came out at 96.8%.

In the case of `COc1ccc2c(c1)c(C(=O)CNc1nc(C)cs1)c(C)n2C`, the binding response (% of control) was determined as 44.3%.

Consider `FC(F)Oc1ccc(-c2c[n+]3c(n2-c2ccccc2)CCCCC3)cc1`, for which the binding response (% of control) amounted to 256%.

With `Cc1nn(Cc2ccc(F)cc2)c(C)c1NC(=O)c1cnn2cccnc12`, the binding response (% of control) turned out to be 109%.

As for `CC1=C(C(N)=O)C(c2cccc(OCc3ccccc3)c2)n2nnnc2N1` (stereo unspecified), the binding response (% of control) was 91.9%.

Take `Cc1ccc(Cl)cc1N(Cc1ccc(C(=O)NCc2cccnc2)cc1)S(=O)(=O)c1ccccc1`: the binding response (% of control) came out at 98.3%.

For `CCCCCOc1ccc(NC(=O)CCCC(=O)O)cc1`, the binding response (% of control) was 81.9%.

Turning to `C#CCn1cnc2c(cnn2-c2ccc(C)c(C)c2)c1=O`, the binding response (% of control) was found to be 106%.

For the molecule `COc1ccc(C(=O)CSc2nc3ncccc3[nH]2)cc1OC`, the binding response (% of control) came out at 52.5%.

Regarding `CCn1cc(C(=O)NCC2CCCO2)c2cc(OC)c(OC)cc2c1=O` (stereo unspecified), the binding response (% of control) was found to be 103%.

Regarding `Cc1cc(C)nc(SCC(=O)N2CCC(C(N)=O)CC2)n1`, the binding response (% of control) came to 105%.

On to `CCC(=O)N1CCc2cc(S(=O)(=O)NC(Cc3ccccc3)C(=O)Nc3nccs3)ccc21` (stereo unspecified), for which the binding response (% of control) is -46.3%.

In the case of `O=c1[nH]c2cc3c(cc2cc1CN(Cc1ccc2c(c1)OCO2)Cc1nnnn1CC1CCCO1)OCO3` (stereo unspecified), the binding response (% of control) turned out to be 90.7%.

On to `Cc1ccc(/C=C2\CCCC3=C2NC(=S)NC3c2ccc(C)cc2)cc1` (stereo unspecified), for which the binding response (% of control) is 203%.

Consider `C=CCn1c2ccccc2c2nnc(SCN3C(=O)c4ccccc4C3=O)nc21`, for which the binding response (% of control) came out at 77.7%.

Turning to `CCCC(C)NC(=O)Cc1ccccc1[N+](=O)[O-]` (stereo unspecified), the binding response (% of control) came to 110%.

With `O=C(CN1CCSCC1)N1CCc2[nH]c3ccc(Br)cc3c2C1`, the binding response (% of control) was 66.9%.

Turning to `CCc1ccc(OCC(=O)Nc2cc(S(=O)(=O)CC)ccc2O)cc1`, the binding response (% of control) was 89.9%.

On to `Cc1ccc(NC(CC(=O)c2ccccc2)c2ccc(F)cc2)cc1` (stereo unspecified), for which the binding response (% of control) came to 100%.

On to `O=C1COc2ccc(C(=O)NCc3ccc4c(c3)OCO4)cc2N1`, for which the binding response (% of control) worked out at 104%.

In the case of `CC(NC(=O)C(=O)NN=C1CCCCCCCCCCC1)c1ccccc1` (stereo unspecified), the binding response (% of control) worked out at 101%.

As for `COc1ccc(-c2nn[nH]n2)cc1OC`, the binding response (% of control) was determined as 116%.

Take `O=C(CN1CCOCC1)Nc1ncc(Cc2ccccc2Cl)s1`: the binding response (% of control) worked out at 108%.

On to `Clc1ccc(-c2nn3c(C4COc5ccccc5O4)nnc3s2)cc1` (stereo unspecified), for which the binding response (% of control) turned out to be 17.6%.

As for `C/C(CC(=O)Nc1cccc(Cl)c1C)=N\NC(=O)C(=O)NCC(C)C`, the binding response (% of control) worked out at 105%.

`COC(=O)CNC(=O)COC(=O)c1ccc(OC)c([N+](=O)[O-])c1`: the binding response (% of control) amounted to 98.3%.

In the case of `CCN1CCN(C(c2cccs2)C(C)NC(=O)c2c(F)cccc2F)CC1` (stereo unspecified), the binding response (% of control) was determined as 114%.

With `BrC(/C=C\c1ccccc1)=N/Nc1nc(N2CCOCC2)nc(N2CCOCC2)n1`, the binding response (% of control) came out at 98.4%.

Consider `O=C(c1ccccc1NS(=O)(=O)c1ccc(Br)s1)N1CCCC1`, for which the binding response (% of control) was 102%.

With `Cc1cc(C)c(C#N)c(SCC(=O)N2CCCCC2)n1`, the binding response (% of control) came out at 91.6%.
